Data taken from PubChem BioAssay AID1159580 (chemical genetic matrix, 2015).
The whole screen tested about 5,500 compounds, of which about 2,000 (36%) were called active. Another 18% or so got no clear call; they are omitted. No stated cut-off is given here; in the data, active means normalized growth mostly below about 0.91 (no sharp cut-off); inconclusive means no clear call, values can overlap the other calls; inactive means mostly above about 0.92. The list shows a part of the results.

Assay: chemical genetic growth profiling, strain panel (AID 1159580);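 further: tested at 20 µM; growth read once vehicle control cultures reached saturation at 30 °C; 1 = growth at the plate median or of vehicle wells; lower values mean less growth of the strain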
Conditions: growth OD
[1] = S. cerevisiae deletion strains, locus YMR263W, strain SAP30, hits give low values
[2] = S. cerevisiae deletion strains, locus YMR307W, strain GAS1, hits give low values
[3] = S. cerevisiae deletion strains, locus YNL128W, strain TEP1, hits give low values
[4] = S. cerevisiae deletion strains, locus YPL055C, strain LGE1, hits give low values
[5] = S. cerevisiae deletion strains, locus YBR021W, strain FUR4, hits give low values
[6] = S. cerevisiae deletion strains, locus YBR229C, strain ROT2, hits give low values
[7] = S. cerevisiae deletion strains, locus YCL029C, strain bik1, hits give low values
[8] = S. cerevisiae deletion strains, locus YDL035C, strain GPR1, hits give low values
[9] = S. cerevisiae deletion strains, locus YDL074C, strain BRE1, hits give low values
[10] = S. cerevisiae deletion strains, locus YDL101C, strain DUN1, hits give low values
[11] = S. cerevisiae deletion strains, locus YDL185W, strain tfp1, hits give low values
[12] = S. cerevisiae deletion strains, locus YDL192W, strain arf1, hits give low values
[13] = S. cerevisiae deletion strains, locus YDR101C, strain arx1, hits give low values
[14] = S. cerevisiae deletion strains, locus YDR162C, strain NBP2, hits give low values
[15] = S. cerevisiae deletion strains, locus YDR318W, strain mcm21, hits give low values
[16] = S. cerevisiae deletion strains, locus YDR388W, hits give low values
[17] = S. cerevisiae deletion strains, locus YDR502C, strain sam2, hits give low values
[18] = S. cerevisiae deletion strains, locus YER110C, hits give low values
[19] = S. cerevisiae deletion strains, locus YER155C, strain BEM2, hits give low values
[20] = S. cerevisiae deletion strains, locus YER167W, strain BCK2, hits give low values
[21] = S. cerevisiae deletion strains, locus YGL078C, strain dbp3, hits give low values
[22] = S. cerevisiae deletion strains, locus YGL086W, strain mad1, hits give low values
[23] = S. cerevisiae deletion strains, locus YGL248W, strain PDE1, hits give low values
[24] = S. cerevisiae deletion strains, locus YGR135W, strain pre9, hits give low values
[25] = S. cerevisiae deletion strains, locus YGR252W, strain gcn5, hits give low values
[26] = S. cerevisiae deletion strains, locus YHR079C, strain IRE1 (second series), hits give low values
[27] = S. cerevisiae deletion strains, locus YHR094C, strain hxt1, hits give low values
[28] = S. cerevisiae deletion strains, locus YHR129C, strain ARP1, hits give low values
[29] = S. cerevisiae deletion strains, locus YHR200W, strain rpn10, hits give low values
[30] = S. cerevisiae deletion strains, locus YIL066C, strain RNR3, hits give low values
[31] = S. cerevisiae deletion strains, locus YIL073C, strain SPO22, hits give low values
[32] = S. cerevisiae deletion strains, locus YIL125W, strain kgd1, hits give low values
[33] = S. cerevisiae deletion strains, locus YIR030C, strain dcg1, hits give low values
[34] = S. cerevisiae deletion strains, locus YJL095W, strain BCK1, hits give low values
[35] = S. cerevisiae deletion strains, locus YJL134W, strain LCB3, hits give low values
[36] = S. cerevisiae deletion strains, locus YJL168C, strain set2, hits give low values
[37] = S. cerevisiae deletion strains, locus YJL187C, strain SWE1 (second series), hits give low values
[38] = S. cerevisiae deletion strains, locus YKL009W, strain mrt4, hits give low values
[39] = S. cerevisiae deletion strains, locus YKL068W, hits give low values
[40] = S. cerevisiae deletion strains, locus YKL085W, strain MDH1 (second series), hits give low values
[41] = S. cerevisiae deletion strains, locus YKL085W, strain MDH1, hits give low values
[42] = S. cerevisiae deletion strains, locus YKR001C, strain vps1, hits give low values
[43] = S. cerevisiae deletion strains, locus YLR039C, strain RIC1, hits give low values
[44] = S. cerevisiae deletion strains, locus YLR058C, strain SHM2, hits give low values
[45] = S. cerevisiae deletion strains, locus YLR102C, strain apc9, hits give low values
[46] = S. cerevisiae deletion strains, locus YLR262C, strain YPT6, hits give low values
[47] = S. cerevisiae deletion strains, locus YLR268W, strain sec22, hits give low values
[48] = S. cerevisiae deletion strains, locus YLR371W, strain rom2, hits give low values
[49] = S. cerevisiae deletion strains, locus YLR418C, strain cdc73, hits give low values
[50] = S. cerevisiae deletion strains, locus YML016C, strain PPZ1, hits give low values
[51] = S. cerevisiae deletion strains, locus YML032C, strain rad52, hits give low values
[52] = S. cerevisiae deletion strains, locus YML124C, strain tub3, hits give low values
[53] = S. cerevisiae deletion strains, locus YMR078C, strain ctf18, hits give low values
[54] = S. cerevisiae deletion strains, locus YMR223W, strain ubp8, hits give low values
[55] = S. cerevisiae deletion strains, locus YNL067W, strain RPL9B, hits give low values
[56] = S. cerevisiae deletion strains, locus YNL233W, strain BNI4, hits give low values
[57] = S. cerevisiae deletion strains, locus YNL250W, strain rad50, hits give low values
[58] = S. cerevisiae deletion strains, locus YNL271C, strain bni1, hits give low values
[59] = S. cerevisiae deletion strains, locus YNL298W, strain CLA4, hits give low values
[60] = S. cerevisiae deletion strains, locus YNL307C, strain MCK1, hits give low values
[61] = S. cerevisiae deletion strains, locus YNR052C, strain pop2, hits give low values
[62] = S. cerevisiae deletion strains, locus YOL012C, strain htz1
[63] = S. cerevisiae deletion strains, locus YOL147C, strain pex11, hits give low values
[64] = S. cerevisiae deletion strains, locus YOR061W, strain CKA2, hits give low values
[65] = S. cerevisiae deletion strains, locus YOR069W, strain VPS5, hits give low values
[66] = S. cerevisiae deletion strains, locus YOR136W, strain idh2, hits give low values
[67] = S. cerevisiae deletion strains, locus YOR144C, strain elg1, hits give low values
[68] = S. cerevisiae deletion strains, locus YOR184W, strain ser1, hits give low values
[69] = S. cerevisiae deletion strains, locus YOR316C, strain cot1, hits give low values
[70] = S. cerevisiae deletion strains, locus YPL241C, strain CIN2, hits give low values
[71] = S. cerevisiae deletion strains, locus YPR119W, strain clb2, hits give low values
[72] = S. cerevisiae deletion strains, locus YPR141C, strain kar3, hits give low values
[73] = S. cerevisiae deletion strains, locus YPR163C, strain tif3, hits give low values
[74] = S. cerevisiae deletion strains, locus YPR167C, strain met16, hits give low values
[75] = S. cerevisiae deletion strains, strain wtn01, hits give low values

Measured: normalized growth

CC(O)C(O)[C@H]1CNc2nc(N)[nH]c(=O)c2N1 (stereo partly drawn)
inactive: S. cerevisiae deletion strains, locus YAL040C, strain CLN3, hits give low values 1.04 | S. cerevisiae deletion strains, locus YCL061C, strain MRC1 (second series), hits give low values 1.01 | S. cerevisiae deletion strains, locus YDR150W, strain NUM1, hits give low values 1.02 | S. cerevisiae deletion strains, locus YDR363W, strain ESC2, hits give low values 1.01 | S. cerevisiae deletion strains, locus YER002W, strain NOP16, hits give low values 1 | S. cerevisiae deletion strains, locus YJR075W, strain HOC1, hits give low values 1.04 | [1] 1.01 | [2] 0.995 | [3] 0.998 | S. cerevisiae deletion strains, locus YNL175C, strain NOP13, hits give low values 0.999 | S. cerevisiae deletion strains, locus YNL197C, strain WHI3, hits give low values 1.01 | S. cerevisiae deletion strains, locus YNL224C, strain SQS1, hits give low values 1 | S. cerevisiae deletion strains, locus YOR083W, strain WHI5 (second series), hits give low values 1.02 | [4] 1.04

CC(=O)OC1CC(OC(C)=O)C2(C)C(CC(OC(C)=O)C3(C)C2CCC2(C)C(c4ccoc4)CC4OC423)C1(C)C (stereo not drawn)
inactive: [5] 0.998 | [6] 1 | [7] 1 | [8] 1.01 | [9] 1.02 | [10] 1.03 | [11] 1.01 | [12] 1.01 | [13] 0.998 | [14] 1.01 | [15] 1 | [16] 1.01 | [17] 1.02 | [18] 1.01 | [19] 1 | [20] 1.01 | [21] 1.02 | [22] 0.997 | [23] 1.01 | [24] 1.04 | S. cerevisiae deletion strains, locus YGR229C, strain SMI1, hits give low values 1.02 | [25] 0.998 | [26] 1.01 | [27] 1.01 | [28] 1.02 | [29] 1.01 | [30] 1.01 | [31] 1.05 | [32] 1.01 | [33] 1 | [34] 1.04 | [35] 1.01 | [36] 1.01 | [37] 1.02 | S. cerevisiae deletion strains, locus YJR043C, strain POL32, hits give low values 0.981 | [38] 0.984 | [39] 1 | [40] 1.01 | [41] 1.01 | [42] 1 | [43] 1.01 | [44] 1.01 | [45] 1.01 | [46] 0.927 | [47] 0.994 | S. cerevisiae deletion strains, locus YLR330W, strain CHS5, hits give low values 1.02 | S. cerevisiae deletion strains, locus YLR342W, strain FKS1 (second series), hits give low values 1 | [48] 1.02 | [49] 1.02 | [50] 1.01 | [51] 1.01 | [52] 1 | [53] 1.01 | [54] 1.01 | [1] 1.02 | [2] 1.01 | [55] 1.03 | S. cerevisiae deletion strains, locus YNL153C, strain GIM3, hits give low values 1.03 | [56] 0.986 | [57] 1.01 | [58] 0.998 | [59] 1.02 | [60] 1.02 | [61] 1.01 | [62] 0.881 | [63] 0.996 | [64] 1 | [65] 1.01 | [66] 1 | [67] 0.999 | [68] 0.982 | [69] 1.01 | [70] 1.01 | [71] 1 | [72] 1.02 | [73] 1.01 | [74] 1.01 | [75] 0.997

CC1(C)C(O)CC(O)C2(C)C1CC(O)C1(C)C2CCC2(C)C(c3ccoc3)CC3OC321 (stereo not drawn)
inactive: [5] 0.936 | [6] 1.01 | [7] 1 | [8] 0.969 | [9] 0.973 | [10] 1 | S. cerevisiae deletion strains, locus YDL134C, strain PPH21, hits give low values 0.992 | [11] 1.02 | [12] 1 | [13] 0.987 | [14] 0.998 | [15] 1 | [16] 1.01 | [17] 0.998 | S. cerevisiae deletion strains, locus YEL061C, strain CIN8, hits give low values 0.997 | [18] 1.02 | [19] 0.996 | [20] 1 | [21] 1.01 | [22] 0.99 | [23] 1 | S. cerevisiae deletion strains, locus YGR078C, strain PAC10, hits give low values 0.991 | [24] 0.997 | [25] 0.981 | S. cerevisiae deletion strains, locus YHR030C, strain SLT2, hits give low values 1.01 | [26] 1.02 | [27] 1.01 | [28] 0.998 | [29] 1 | [30] 0.99 | [31] 1.04 | [32] 1.01 | [33] 1.02 | [34] 0.978 | [35] 0.998 | [36] 1.01 | [37] 0.996 | [38] 0.982 | [39] 1.01 | [40] 0.996 | [41] 0.996 | [42] 0.99 | [43] 1.03 | [44] 0.998 | [45] 1 | [46] 1.01 | [47] 0.993 | [48] 0.994 | [49] 0.983 | [50] 1 | [51] 1.01 | [52] 1.01 | [53] 1.02 | [54] 0.989 | [1] 1.01 | [2] 0.991 | [55] 1 | [3] 0.998 | [56] 0.978 | [57] 1.01 | [58] 1.01 | [59] 1.01 | [60] 1.03 | S. cerevisiae deletion strains, locus YNL322C, strain KRE1, hits give low values 0.996 | [61] 1 | [62] 1.12 | [63] 1 | [64] 1 | [65] 1 | [66] 0.998 | [67] 1.02 | [68] 0.976 | [69] 1.01 | [4] 0.988 | [70] 0.997 | [71] 1.01 | [72] 1.02 | [73] 1.01 | [74] 1.01 | [75] 0.986 | S. cerevisiae strains, strain wild type, hits give low values 0.972
